Consider 13 compounds from PubChem BioAssay.

The nature of experiment [1]: viability loss in pontine glioma line – cell-based, SU-DIPG-XIII, MIPE4.0, CellTiter-Glo, qHTS, dose response (AID 1347061; cut-off not given, nearly all actives have AC50 up to about 37 µM;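 also: cells exposed to compound for 48 hours before readout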). The settings on record: CellTiter-Glo ATP luminescence. For orientation: Cellular ATP, detected with luciferase, serves as a proxy for viable cell number.
A short description of experiment [2]: viability loss in pontine glioma line – cell-based, JHH-DIPG-1, MIPE4.0, CellTiter-Glo, qHTS, dose response (AID 1347062; cut-off not given, nearly all actives have AC50 up to about 27 µM;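 as to AC50: cells exposed to compound for two days before readout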). The settings on record: JHH-DIPG-1 viability, CellTiter-Glo ATP luminescence.
Experiment [3] is described as follows: viability loss in pontine glioma line – cell-based, SU-DIPG-IV, MIPE4.0, CellTiter-Glo, qHTS, dose response (AID 1347063).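 Also: compound exposure lasted 48 hours before the viability readout.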 Particulars: CellTiter-Glo ATP luminescence.
Experiment [4] can be described thus: growth inhibition of DIPG cells – cell-based, MIPE4.0 library, CellTiter-Glo luminescence, qHTS (AID 1347066).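 Also: cells exposed to compound for 48 hours before readout.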 The settings on record: SU-DIPG-VI viability, CellTiter-Glo ATP luminescence.
Experiment [5] in a line: viability loss with induced miR-34 in A549 – imaging, A549 dox-inducible miR-34, nuclei and caspase counts, primary screen (AID 1347080;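 active = compounds whose cell count with miR-34 switched on is under 0.7 times the count with it off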). Particulars: A549 miR-34 inducible, Hoechst nuclei count, 48 h.
Experiment [6] in a line: MELAS cybrid and Rieske KO viability enhancers – cell-based, MELAS cybrids, Rieske KO mouse fibroblasts, CellTiter-Glo, primary screen (AID 1508586;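 active = mean z-score across replicates of 1.96 or higher in either the MELAS or the Rieske mutant cell line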;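 also: z relative to plate mean and SD of compound and empty wells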). The settings on record: low glucose.
Experiment [7] can be described thus: JHH-DIPG-1 glioma cell viability, MIPE5.0 library, CellTiter-Glo luminescence, qHTS (AID 1347067; cut-off not given, nearly all actives have AC50 up to about 26 µM;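 also: cells exposed to compound for 48 hours before readout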). The settings on record: JHH-DIPG-1 glioma viability, CellTiter-Glo ATP luminescence.
The nature of experiment [8]: growth inhibition of DIPG cells – cell-based, MIPE5.0 library, qHTS (AID 1347068; cut-off not given, nearly all actives have IC50 up to about 30 µM;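 as to IC50: cells exposed to compound for 48 hours before viability readout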). Particulars: SU-DIPG-XXV viability.
Experiment [9] in a line: viability loss in pontine glioma line – cell-based, SU-DIPG-XIII, MIPE5.0, CellTiter-Glo, qHTS, dose response (AID 1347064; cut-off not given, nearly all actives have AC50 up to about 23 µM;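 also: cells exposed to compound for 48 hours before the viability read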). The settings on record: CellTiter-Glo ATP luminescence.
The nature of experiment [10]: viability loss in pontine glioma line – cell-based, SU-DIPG-XXV, MIPE5.0, CellTiter-Glo, qHTS, dose response (AID 1347065; cut-off not given, nearly all actives have AC50 up to about 26 µM;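 also: cells exposed to compound for 48 hours before ATP readout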). Particulars: CellTiter-Glo ATP luminescence.
Setting [11] is: stronger effect = lower value, cell number ratio, induced over uninduced.
Setting [12] is: measured here: relative caspase fold change +Dox/-Dox.
The mark [13] stands for this setting: measured here: total cells with miR-34 induction, stronger effect = lower value.
The mark [14] stands for this setting: measured here: total cells without miR-34 induction.
Setting [15] is: MELAS cybrid survival, CellTiter-Glo 48 h, stronger effect = higher value.
[16] abbreviates: Rieske KO mouse fibroblast survival, CellTiter-Glo 72 h.

Values joined by “and” are separate entries in the source; they are usually repeats but may differ in a detail not shown here. Equal entries are not always repeated. Inconclusive results are not listed. Active and inactive are the calls of the source. Unless noted, the limit is not given here; nearly all actives have AC50 up to about 30 µM.

For the compound `CCC(CC)[C@H](NC(C)=O)[C@@H]1[C@H](O)[C@@H](C(=O)O)C[C@H]1N=C(N)N`, the compound was classed as inactive in [1], in experiment [2], in experiment [3] and in experiment [4].
Turning to `CN1[C@@H]2CC(OC(=O)[C@@H](CO)c3ccccc3)C[C@H]1[C@H]1O[C@H]12` (some centres not stated), the compound was called inactive in experiment [1], in experiment [2], in [3] and in experiment [4].
As to `O=C(Nc1cc2cc[nH]c2cn1)c1ccccc1`, the AC50 – broadly, the midpoint of the concentration-response curve, whichever way the signal moves – in experiment [1] was 14.8 µM (active); in experiment [2] it was 5.9 µM (active); in experiment [3], 3.32 µM (active); in experiment [4], 14.8 µM (active). In addition, the fold change was 0.982 (inactive) in experiment [5] (setting [11]) and 0.194 in experiment [5] (setting [12]). Moreover, the cell count in [5] (setting [13]) worked out at 8430; in [5] (setting [14]) it was 8590. Further, the z-score in experiment [6] (setting [15]) was -0.697 (inactive); in experiment [6] (setting [16]) it was -2.76.
For the compound `CC(C(C)N1CC(=O)NC(=O)C1)N1CC(=O)NC(=O)C1` (configuration not stated), the compound was classed as inactive in experiment [1], in [2], in [3], in experiment [4], in [7] and in experiment [8].
For the compound `CC(O)C1C(=O)N2C(C(=O)O)=C(SC3CNC(C(=O)N(C)C)C3)C(C)C12` (configuration not stated), the outcome in [1], in [2], in experiment [3] and in experiment [4] was inactive. Moreover, the fold change was 0.9 (inactive) and 0.956 (inactive) in [5] (setting [11]); 2.32 and 0.899 in experiment [5] (setting [12]). For the same compound, the cell count in experiment [5] (setting [13]) was 9280 and 7430; in experiment [5] (setting [14]), 10300 and 7780. Moreover, the z-score in experiment [6] (setting [15]) was -0.432 (inactive); in [6] (setting [16]), 0.361.
As to `C=C1/C(=C/C=C2\CCCC3(C)[C@@H]([C@H](C)/C=C/C=C/C(O)(CC)CC)CC[C@@H]23)C[C@@H](O)C[C@@H]1O` (some centres not stated), the AC50 is 18.7 µM (active) in [1], 20.9 µM (active) in experiment [2] and 16.6 µM (active) in experiment [3]. The outcome in experiment [8] was inactive.
As for `CC(NCc1ccc2c(c1)nc(NC(=O)c1ccc(-c3cn[nH]c3)s1)n2CC(C)(C)O)C(C)(C)C` (configuration not stated), the AC50 in experiment [1] was 3.32 µM (active); in experiment [2], 0.332 µM (active); in experiment [3], 0.833 µM (active); in experiment [4] it was 5.9 µM (active).
Take `O=C(Nc1ncc(SCCN2CCCC2)s1)[C@]1(c2ccc(S(=O)(=O)C3CC3)cc2)C[C@H]1C1CCCCC1`: the compound was called inactive in [1]. Further, the AC50 in [2] was 14.8 µM (active); in experiment [9], 16.6 µM (active); in [10] it was 9.34 µM (active); in [4], 20.9 µM (active); in [7], 11.8 µM (active). In addition, in experiment [8], the IC50 (in general, the midpoint of a concentration-inhibition curve) was 20.9 µM (active).
On to `N=C1S/C(=C\c2ccc(-c3ccc4c(c3)C(=O)NC4=O)o2)C(=O)N1c1ccc(Br)cc1`, for which the result in [1], in experiment [2], in [3], in experiment [4] and in experiment [8] was inactive.
For the compound `CCCCCCCCCCCCCCCC(=O)OC[C@@H](NC(=O)C(Cl)Cl)[C@H](O)c1ccc([N+](=O)[O-])cc1`, the outcome in experiment [1], in [2], in [3] and in experiment [4] was inactive.
In the case of `CC(C)CN(C[C@@H](O)[C@H](Cc1ccccc1)NC(=O)O[C@H]1CO[C@H]2OCC[C@H]21)S(=O)(=O)c1ccc(N)cc1`, the concentration at half-maximal activity (AC50) was 20.9 µM (active) in experiment [1] and 23.5 µM (active) in experiment [4]. Further, the result in experiment [2] and in experiment [3] was inactive. Also, the figures for the z-score in experiment [6] (setting [15]) and in [6] (setting [16]) were 0.705 (inactive) and 0.765, respectively.
With `CNC(=O)c1ccc(Nc2cc(Nc3ccccc3S(=O)(=O)C(C)C)c3cc[nH]c3n2)nc1`, the AC50 in experiment [1] is 16.6 µM (active); in [2], 14.8 µM (active); in experiment [3], 11.8 µM (active); in experiment [4], 16.6 µM (active).
With `C1=C/COCc2cc(ccc2OCCN2CCCC2)Nc2nccc(n2)-c2cccc(c2)OCC/1`, the AC50 in [1] was 14.8 µM (active); in [2] it was 4.18 µM (active); in experiment [3], 2.35 µM (active); in experiment [4], 5.26 µM (active).
